Laboratory results from the supplement of paper PMC10646978.
± gives the standard deviation.

Tests used:
Conditions in all cases: modulator concentration 10 µM
[1] = test system: RAW-Dual (murine macrophage reporter line); assay: NF-kB reporter (SEAP) activity fold change vs agonist alone; higher = enhanced NF-kB activity
In short: (§1)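 Overnight stimulation with a PRR agonist followed pre-incubation for 1 hour at 37 °C with compound at 10 μM final. This was done in RAW-Dual murine macrophage reporter cells seeded at 50 000 per well in 384-well plates. NF-κB (SEAP, QUANTI-Blue absorbance at 620 nm) and IRF (Lucia luciferase, QUANTI-Luc luminescence) were read from the supernatant. Each reporter's fold change relative to the mean agonist-only control on the same plate was averaged over replicate plates.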

[2] = test system: RAW-Dual (murine macrophage reporter line); assay: IRF reporter (Lucia luciferase) activity fold change vs agonist alone; higher = enhanced IRF activity
In short: as §1

[3] = test system: RAW-Dual (murine macrophage reporter line); assay: viability score (confluency relative to resting cells, overnight) (fraction); higher = more viable, active = viable (0.7 or more)
In short: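 Compound was added at a final 10 μM to RAW-Dual macrophages in 384-well plates and left overnight. Confluency was imaged with IncuCyte, and two masks were generated in IncuCyte software over all imaged wells. Each viability score is confluency relative to resting cells, and a compound met the cutoff only when both masks were above 70% of resting cells.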

[4] = agonist: CpG ODN 1826 0.5 ug/mL

C=CCc1ccc(OCCCOc2ccccc2C(C)=O)c(OC)c1
NF-kB reporter [1, 4]: 1.02 ± 0.072
NF-kB reporter ([1]; agonist: LPS 0.1 ug/mL): 1.08 ± 0.082
NF-kB reporter ([1]; agonist: MPLA […]): 1.19 ± 0.049
IRF reporter ([2]; agonist: 3'3'-cGAMP 10 ug/mL): 0.66 ± 0.026
IRF reporter ([2]; agonist: LPS 0.1 ug/mL): 0.863 ± 0.052
IRF reporter ([2]; agonist: MPLA […]): 1.07 ± 0.12
viability score [3]: 0.99 (active)

O=C(Oc1ccc(C=Nc2ccc([N+](=O)[O-])cc2)cc1)c1ccccc1
NF-kB reporter [1, 4]: 0.769 ± 0.061
NF-kB reporter ([1]; agonist: LPS 0.1 ug/mL): 0.967 ± 0.089
NF-kB reporter ([1]; agonist: MPLA […]): 0.978 ± 0.056
IRF reporter ([2]; agonist: 3'3'-cGAMP 10 ug/mL): 0.713 ± 0.025
IRF reporter ([2]; agonist: LPS 0.1 ug/mL): 0.985 ± 0.12
IRF reporter ([2]; agonist: MPLA […]): 1.12 ± 0.29
viability score [3]: 0.998 (active)

O=C(NCC1CN(c2ccc(N3CCOCC3=O)cc2)C(=O)O1)c1ccc(Cl)s1 (stereo not drawn)
NF-kB reporter [1, 4]: 1.36 ± 0.18
NF-kB reporter ([1]; agonist: LPS 0.1 ug/mL): 1.09 ± 0.41
NF-kB reporter ([1]; agonist: MPLA […]): 0.984 ± 0.063
IRF reporter ([2]; agonist: 3'3'-cGAMP 10 ug/mL): 0.898 ± 0.031
IRF reporter ([2]; agonist: LPS 0.1 ug/mL): 1.21 ± 0.43
IRF reporter ([2]; agonist: MPLA […]): 1.03 ± 0.08
viability score [3]: 1 (active)

CCOC(=O)N(CC(=O)OC)CP(=O)(O)C(Cc1ccccc1)C(=O)O (stereo not drawn)
NF-kB reporter [1, 4]: 0.988 ± 0.058
NF-kB reporter ([1]; agonist: LPS 0.1 ug/mL): 1.02 ± 0.07
NF-kB reporter ([1]; agonist: MPLA […]): 0.969 ± 0.069
IRF reporter ([2]; agonist: 3'3'-cGAMP 10 ug/mL): 1.03 ± 0.045
IRF reporter ([2]; agonist: LPS 0.1 ug/mL): 1.41 ± 0.21
IRF reporter ([2]; agonist: MPLA […]): 1.07 ± 0.095
viability score [3]: 1 (active)

CCCCSc1nnc2c(n1)OC(c1cccc(C)n1)Nc1ccc(Br)cc1-2 (stereo not drawn)
NF-kB reporter [1, 4]: 0.922 ± 0.073
NF-kB reporter ([1]; agonist: LPS 0.1 ug/mL): 1.05 ± 0.07
NF-kB reporter ([1]; agonist: MPLA […]): 0.97 ± 0.045
IRF reporter ([2]; agonist: 3'3'-cGAMP 10 ug/mL): 0.985 ± 0.14
IRF reporter ([2]; agonist: LPS 0.1 ug/mL): 1.02 ± 0.068
IRF reporter ([2]; agonist: MPLA […]): 0.921 ± 0.11
viability score [3]: 1 (active)

CCOc1ccccc1OCCCCOc1cccc(Cl)c1
NF-kB reporter [1, 4]: 0.947 ± 0.15
NF-kB reporter ([1]; agonist: LPS 0.1 ug/mL): 1.04 ± 0.093
NF-kB reporter ([1]; agonist: MPLA […]): 0.951 ± 0.084
IRF reporter ([2]; agonist: 3'3'-cGAMP 10 ug/mL): 0.956 ± 0.025
IRF reporter ([2]; agonist: LPS 0.1 ug/mL): 1.21 ± 0.15
IRF reporter ([2]; agonist: MPLA […]): 1.23 ± 0.2
viability score [3]: 1 (active)

COCCOC(=O)C1=C(C)NC(=O)NC1c1cc(OC)c(OC)c(OC)c1 (stereo not drawn)
NF-kB reporter [1, 4]: 0.937 ± 0.064
NF-kB reporter ([1]; agonist: LPS 0.1 ug/mL): 1.02 ± 0.062
NF-kB reporter ([1]; agonist: MPLA […]): 0.913 ± 0.069
IRF reporter ([2]; agonist: 3'3'-cGAMP 10 ug/mL): 0.956 ± 0.032
IRF reporter ([2]; agonist: LPS 0.1 ug/mL): 1.2 ± 0.15
IRF reporter ([2]; agonist: MPLA […]): 1.08 ± 0.14
viability score [3]: 0.995 (active)

Cl.Cl.OCCN1CCN(CCCN2c3ccccc3Sc3ccc(C(F)(F)F)cc32)CC1
NF-kB reporter [1, 4]: 0.972 ± 0.047
NF-kB reporter ([1]; agonist: LPS 0.1 ug/mL): 0.893 ± 0.073
NF-kB reporter ([1]; agonist: MPLA […]): 0.91 ± 0.05
IRF reporter ([2]; agonist: 3'3'-cGAMP 10 ug/mL): 0.895 ± 0.042
IRF reporter ([2]; agonist: LPS 0.1 ug/mL): 1.03 ± 0.15
IRF reporter ([2]; agonist: MPLA […]): 0.947 ± 0.3
viability score [3]: 0.677 (inactive)

O=C(NCCN1CCN(c2ccc(Cl)cc2)CC1)c1ccno1
NF-kB reporter [1, 4]: 0.933 ± 0.071
NF-kB reporter ([1]; agonist: LPS 0.1 ug/mL): 0.992 ± 0.082
NF-kB reporter ([1]; agonist: MPLA […]): 2 ± 0.72
IRF reporter ([2]; agonist: 3'3'-cGAMP 10 ug/mL): 1.01 ± 0.05
IRF reporter ([2]; agonist: LPS 0.1 ug/mL): 1.24 ± 0.26
IRF reporter ([2]; agonist: MPLA […]): 1.36 ± 0.49
viability score [3]: 0.96 (active)

Nc1ccc(S(=O)(=O)NCCO)cc1
NF-kB reporter [1, 4]: 0.983 ± 0.07
NF-kB reporter ([1]; agonist: LPS 0.1 ug/mL): 1.06 ± 0.12
NF-kB reporter ([1]; agonist: MPLA […]): 0.996 ± 0.068
IRF reporter ([2]; agonist: 3'3'-cGAMP 10 ug/mL): 0.973 ± 0.042
IRF reporter ([2]; agonist: LPS 0.1 ug/mL): 1.4 ± 0.12
IRF reporter ([2]; agonist: MPLA […]): 1.07 ± 0.11
viability score [3]: 1 (active)

CC1(C)C(=O)C2CC3(O)C4=CC(=O)OC(c5ccoc5)C4(C)CCC3C(C)(C2=O)C1CC(=O)O (stereo not drawn)
NF-kB reporter [1, 4]: 0.99 ± 0.056
NF-kB reporter ([1]; agonist: LPS 0.1 ug/mL): 1.04 ± 0.064
NF-kB reporter ([1]; agonist: MPLA […]): 1.01 ± 0.081
IRF reporter ([2]; agonist: 3'3'-cGAMP 10 ug/mL): 0.997 ± 0.035
IRF reporter ([2]; agonist: LPS 0.1 ug/mL): 1.51 ± 0.13
IRF reporter ([2]; agonist: MPLA […]): 1.25 ± 0.14
viability score [3]: 0.996 (active)

O=C(O)c1cc2nc(-c3ccc(Cl)c(Cl)c3)cc(C(F)(F)F)n2n1
NF-kB reporter [1, 4]: 0.958 ± 0.076
NF-kB reporter ([1]; agonist: LPS 0.1 ug/mL): 1.09 ± 0.06
NF-kB reporter ([1]; agonist: MPLA […]): 0.973 ± 0.058
IRF reporter ([2]; agonist: 3'3'-cGAMP 10 ug/mL): 1.02 ± 0.031
IRF reporter ([2]; agonist: LPS 0.1 ug/mL): 1.66 ± 0.2
IRF reporter ([2]; agonist: MPLA […]): 1.13 ± 0.11
viability score [3]: 1.01 (active)

OC1C=C2CCN3Cc4cc5c(cc4C(C1O)C23)OCO5 (stereo not drawn)
NF-kB reporter [1, 4]: 1.1 ± 0.099
NF-kB reporter ([1]; agonist: LPS 0.1 ug/mL): 0.352 ± 0.029
NF-kB reporter ([1]; agonist: MPLA […]): 1.35 ± 0.14
IRF reporter ([2]; agonist: 3'3'-cGAMP 10 ug/mL): 0.678 ± 0.062
IRF reporter ([2]; agonist: LPS 0.1 ug/mL): 0.751 ± 0.072
IRF reporter ([2]; agonist: MPLA […]): 1.04 ± 0.19
viability score [3]: 0.71 (active)

O=C(NN=Cc1ccc([N+](=O)[O-])s1)c1ccc(Br)cc1
NF-kB reporter [1, 4]: 0.968 ± 0.083
NF-kB reporter ([1]; agonist: LPS 0.1 ug/mL): 0.858 ± 0.082
NF-kB reporter ([1]; agonist: MPLA […]): 0.96 ± 0.09
IRF reporter ([2]; agonist: 3'3'-cGAMP 10 ug/mL): 0.395 ± 0.068
IRF reporter ([2]; agonist: LPS 0.1 ug/mL): 1.18 ± 0.2
IRF reporter ([2]; agonist: MPLA […]): 1.14 ± 0.28
viability score [3]: 0.996 (active)
